An excerpt weighted towards active compounds, which were near 8.8% of everything screened.
IL1B secr inh – inflammasome signaling inhibition, IL-1 beta readout | THP-1 LPS/ATP IL-1B secretion, AlphaLISA, 16 h; stronger effect = lower value | activity change, % at 57.5 µM | hit rate 4.7% among 360,000; in the data active = activity change below about -50%; inconclusive = mostly about -30% to -49%
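Secreted IL-1B measured by AlphaLISA bead assay after 16 h compound exposure of THP-1 cells; compounds (final up to 57.5 uM) added 1 h before LPS (250 ng/mL) and ATP (1.25 mM) stimulation; lower signal means less secretion.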
KB-V1 MDR tox – kills drug-selected multidrug resistant KB-V1 cells | KB-V1 MDR cells viability, CellTiter-Glo, 72 h | Potency, µM (series often up to 46.1 µM), hits mostly cytotoxic | hit rate 3.4% among 400,000 | AID 1347076; note: potency is the fitted concentration of half-maximal effect; nearly all actives have a fitted effect of over 60% in size
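Potencies derive from concentration-effect curves fitted to normalized luminescence (CellTiter-Glo) of KB-V1 cells treated for 72 h at 37 degrees C in phenol-red-free DMEM containing 10% FBS.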
HT1080 IDH1KD tx – kills HT-1080 cells with IDH1 knockdown. HT-1080 IDH1 knockdown viability, ATP luminescence, 48 h. Potency, µM (titrated, usually from 46.1 µM), for the others: at the highest dose activity, negative = toxicity, usual class: cytotoxic. hit rate 2% among 360,000;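 note: potency is the fitted concentration of half-maximal effect; 0% = DMSO wells and -100% = cell-free medium wells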
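After a 2 h attachment period, IDH1KD HT-1080 cells took pin-transferred compound for 48 h at 37 °C; ATP-based luminescence after 10 min room-temperature reagent incubation reported viability.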
KB-3-1 cytotox – kills parental KB-3-1 adenocarcinoma cells; KB-3-1 viability, CellTiter-Glo ATP luminescence, 72 h; hit rate 1.4% among 400,000; Potency, µM (doses to about 46.1 µM), actives largely listed as cytotoxic; note: potency is the fitted concentration of half-maximal effect; nearly all actives have a fitted effect of over 60% in size
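Luminescent ATP read-out (CellTiter-Glo) measures survival of drug-naive KB-3-1 cells after 72 h compound exposure at 37 °C. Titration series was screened from lowest to highest concentration, with DMSO vehicle plates as background controls.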
HT1080-NT tox – kills 2HG-producing HT-1080-NT fibrosarcoma cells; HT-1080-NT fibrosarcoma viability, CellTiter-Glo ATP luminescence, 48 h; Potency, µM (highest dose often 46.1 µM), for inactives: at the top dose activity, negative = less viability, hits mostly cytotoxic; hit rate 1.6% among 360,000; AID 686970;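 note: NT is the 2HG producing partner of a matched IDH1 knockdown line; potency is the fitted concentration of half-maximal effect; 0% = DMSO-treated cells and -100% = media-only wells without cells; nearly all actives have a fitted effect of over 55% in size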
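Toxicity toward the 2HG-producing NT line was scored as %Activity, normalised to DMSO and no-cell wells, from CellTiter-Glo luminescence after 48 hours' treatment.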
* marks the source's active call; other numbers are inactive results; i = inactive; ? = inconclusive; / = not tested or not shown. Unless noted, calls come from the whole dose curve; as a rule, active = well fitted curve in the direction sought with a large enough effect; inconclusive = small, poorly fitted or top-dose-only effect, or another doubt; inactive = no such curve, though single readings can be large; an effect the other way counts as inactive or inconclusive. Unless noted, % is set by controls: 0 for no effect and ±100 for the full control effect.

SMILES	IL1B secr inh	KB-V1 MDR tox	HT1080 IDH1KD tx	KB-3-1 cytotox	HT1080-NT tox
Cn1c(=O)n(CC(=O)O)c(=O)c2c1nc1n2CCCN1c1ccc(Cl)cc1	/	i	/	i	/
Cc1c(C(=O)NCCSc2ccc(Cl)cc2)cccc1[N+](=O)[O-]	-20	i	-11%	i	-2%
Cc1ccc(S(=O)(=O)N2CCN(Cc3cc4c(cc3Br)OCCO4)CC2)cc1	15	i	2%	3.7µM*	1%
CNCCC=C1c2ccccc2C=Cc2ccccc21	-51*	?	15µM*	i	21µM*
N#Cc1ccc(CSc2nc3c(c(=O)[nH]2)CCCC3)cc1	/	i	/	i	/
COc1ccc(-n2nnnc2-c2cnc3cc4c(cc3c2C)OCO4)cc1	14	9.2µM*	-7%	i	-2%
O=S1(=O)c2ccc(Br)cc2OC(COCc2ccccc2)CN1Cc1ccccc1 (stereo not drawn)	-2	?	12%	i	2%
COc1ccc(CNC(=O)COC(=O)CC2CC3CCC2C3)cc1OC (stereo not drawn)	7	i	-1%	i	-2%
COc1ccc(C2NC(=O)c3ccccc3N2)c(OC)c1OC (stereo not drawn)	21	?	?	?	-16%
Cc1ccc(C(=O)Nc2nc(-c3ccco3)c(-c3ccco3)s2)o1	-57*	i	-4%	i	-11%
Cc1cc(Cl)c(OCCCn2ccnc2)c(Br)c1	-72*	i	-19%	i	-14%
CC1CCN(c2nc3ccccc3nc2C(F)(F)F)CC1	/	i	/	i	/
COC(=O)/C=C/c1ccccc1S(=O)(=O)N(Cc1ccccc1)Cc1ccco1	49	7.3µM*	4.6µM*	3.3µM*	4.6µM*
O=S(=O)(NCc1cccs1)c1ccc(Br)cc1	-14	i	5%	i	-6%
COc1ccc2[nH]c3c(c2c1)CCN1C(=O)C(CC(=O)NCc2ccco2)C[C@H](C(=O)N2CCCCC2)[C@@]31C (stereo partly drawn)	-5	?	1%	i	2%
COc1ccc2nc(NC(=O)Cn3cnc4ccccc4c3=O)sc2c1	0	i	-4%	?	-7%
CC(=O)Nc1ccc(/C=N/Nc2nc3ccccc3[nH]2)cc1	-94*	i	?	23µM*	?
Cc1cc2oc(=O)cc(CN3CCN(S(=O)(=O)/C=C/c4ccccc4)CC3)c2cc1C	-8	2.6µM*	-14%	i	2%
Cc1ccc(C)c(Cn2c3ccccc3c3cnn(CC(=O)NCCCN4CCOCC4)c(=O)c32)c1	-55*	?	?	i	?
COc1ccc(OCCn2cc(/C=N/NC(=O)c3ccncc3)c3ccccc32)cc1	0	?	8%	i	-1%
O=C(NCc1ccc(F)cc1)C(=O)NCC(c1ccco1)S(=O)(=O)c1cccs1 (stereo not drawn)	/	i	/	i	/
CCOc1ccc(OCC)c(S(=O)(=O)NCCOC23CC4CC(CC(C4)C2)C3)c1	-2	?	-29%	?	-3%
COc1ccc(C2/C=C\CN(C(=O)c3ccc(C)cc3)[C@H](Cc3ccccc3)C(=O)N2Cc2ccc(F)cc2)cc1 (stereo partly drawn)	27	?	-18%	12µM*	-7%
COc1cccc(OC)c1C(=O)Nc1cccc(NC(=O)c2cccs2)c1	0	i	1%	i	1%
CC(NC(=O)CSc1nc2ccccc2c(=O)[nH]1)c1ccccc1 (stereo not drawn)	12	i	?	i	-3%
SMILES	IL1B secr inh	KB-V1 MDR tox	HT1080 IDH1KD tx	KB-3-1 cytotox	HT1080-NT tox
O=S(=O)(Nc1ccc(-c2csc(-c3ccccc3)n2)cc1)c1ccc(F)cc1	-101*	?	-5%	?	-7%
O=C(CNC(=O)c1ccccc1)OCC(=O)c1ccc2ccccc2c1	/	i	/	i	/
O=C(NCCN1CCc2ccccc2C1)Nc1ccc([N+](=O)[O-])cc1	1	i	-4%	i	-3%
O=c1[nH]c(-c2ccccc2)ncc1Oc1ccccc1	-6	i	10%	i	2%
CCOCCc1nnc(NC(=O)C(=O)c2cc(C)n(-c3cccc(C)c3)c2C)s1	/	i	/	i	/
COc1ccccc1CNc1nc(NCc2ccc(C(C)C)cc2)c2sccc2n1	-83*	?	18µM*	?	21µM*
O=C(CN(c1ccc2c(c1)OCCO2)S(=O)(=O)c1ccccc1)NCc1ccc(Cl)cc1	-14	3.7µM*	-4%	i	-2%
Cc1ccc(-c2nnc(N3CC(C)OC(C)C3)c3ccccc23)cc1 (stereo not drawn)	-75*	i	1%	i	2%
O=C(CNC(=O)c1sc2ccccc2c1Cl)Nc1ccccc1F	-13	i	4%	i	9%
Nc1ncnc(Oc2ccccc2F)c1[N+](=O)[O-]	-89*	i	-12%	i	-3%
CCc1ccc(N/C(SCc2ccccc2C)=C(/C#N)C(=O)NCc2ccco2)cc1	-11	i	-6%	?	1%
CCCCN(CCO)c1ncnc2sc(-c3ccccc3)cc12	/	i	?	i	-26%
CCCCn1c(-c2csc(C(C)C)c2)n[nH]c1=S	11	23µM*	-1%	i	-8%
COCCCNC(=O)c1ccc(Cn2c(=O)c3ccccc3n(Cc3ccccc3C)c2=O)cc1	6	?	16µM*	?	?
Cc1cccc(CNC(=O)CN2CC(C)Sc3ccccc32)c1 (stereo not drawn)	/	?	/	i	/
CN(CCO)S(=O)(=O)c1ccc2c(c1)C(=NN)c1cc(S(=O)(=O)N(C)CCO)ccc1-2	0	?	-8%	i	-3%
O=C(Nc1cccc([N+](=O)[O-])c1)c1[nH]ncc1Cl	-7	23µM*	-2%	i	-3%
CC(=O)N1C(=O)N(C(C)=O)C2C1N(C)C(=O)N2C(C)=O (stereo not drawn)	8	i	-6%	i	0%
Cc1nnc(N/N=C/c2cc([N+](=O)[O-])c(N3CCC(C)CC3)cc2N2CCC(C)CC2)n1N	-68*	23µM*	-18%	i	-5%
CN(c1ccccc1)S(=O)(=O)c1cc(C(=O)N2CCN(c3ccccn3)CC2)ccc1Cl	?	23µM*	-10%	?	-1%
N#CC1(C#N)CC(C=O)=C(N)C1(C#N)CC(=O)C12CC3CC(CC(C3)C1)C2 (stereo not drawn)	-102*	i	?	i	?
